Records with an inconclusive call do not appear. The source made the active and inactive calls. Rule for the calls, unless noted: active = hit-call score of the fitted dose curve at least 0.9, where 1 is the maximum; inconclusive = response in the unintended direction; inactive = score below 0.9.
Tests used:
[1] = Tanguay_ZF_120hpf_AXIS_legacy: (Legacy) Oregon State University Tanguay Lab 120 Hour Post-fertilization zebrafish Assay for Body Axis Malformation (AID 2283635)
Method in brief: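 Embryos: 5D wild-type, pronase-dechorionated 4 hpf; static exposure 6–120 hpf, 28C, sealed, dark, 1 embryo/well, 0.64% DMSO. 120 hpf axis malformation scored present/absent; dead embryos excluded. Analysed as gain of signal vs DMSO.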

[2] = Tanguay_ZF_120hpf_EYE_legacy: (Legacy) Oregon State University Tanguay Lab 120 Hour Post-fertilization zebrafish Assay for Eye Malformation (AID 2283636);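 note: binary presence or absence of eye malformation scored by brightfield in 120 hpf larvae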
Method in brief: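 Dechorionated wild-type Tropical 5D zebrafish embryos were exposed statically from 6 hpf, one per well, to 120 hpf at 28C in sealed, foil-covered plates with 0.64% DMSO. Eye malformation was scored present/absent by brightfield microscopy against DMSO controls.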

[3] = Tanguay_ZF_120hpf_SNOU_legacy: (Legacy) Oregon State University Tanguay Lab 120 Hour Post-fertilization zebrafish Assay for Snout Malformation (AID 2283637)
Method in brief: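 Tropical 5D wild-type zebrafish embryos, dechorionated with pronase at 4 hpf, were exposed singly from 6 hpf to 120 hpf statically at 28C in 0.64% DMSO. Snout malformation was scored present/absent by brightfield microscopy, fitted against DMSO.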

[4] = Tanguay_ZF_120hpf_JAW_legacy: (Legacy) Oregon State University Tanguay Lab 120 Hour Post-fertilization zebrafish Assay for Jaw Malformation (AID 2283638)
Method in brief: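 Binary jaw-malformation calls at 120 hpf by brightfield imaging; DMSO (0.64% v/v) = baseline. Embryos: 5D wild-type, pronase-dechorionated, one per well from 6 hpf, static exposure, 28C, sealed, dark.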

[5] = Tanguay_ZF_120hpf_OTIC_legacy: (Legacy) Oregon State University Tanguay Lab 120 Hour Post-fertilization zebrafish Assay for Otic Vesicle Malformation (AID 2283639)
Method in brief: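 Tropical 5D wild-type zebrafish embryos statically exposed in 0.64% DMSO at 28C until 120 hpf; 5uM trimethyltin chloride as positive control. Otic vesicle malformation scored present/absent by brightfield; dead embryos not scored; gain fitted versus DMSO.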

[6] = Tanguay_ZF_120hpf_BRAI_legacy: (Legacy) Oregon State University Tanguay Lab 120 Hour Post-fertilization zebrafish Assay for Brain Malformation (AID 2283641)
Method in brief: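 Read-out: binary brain morphology call at 120 hpf (brightfield), fitted in gain-of-signal direction vs DMSO. Wild-type Tropical 5D embryos, static exposure, 28C, 0.64% DMSO final; 5uM trimethyltin chloride as positive control.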

[7] = Tanguay_ZF_120hpf_PFIN_legacy: (Legacy) Oregon State University Tanguay Lab 120 Hour Post-fertilization zebrafish Assay for Pectoral Fin Malformation (AID 2283648);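 note: each larva judged yes or no for fin defect by brightfield with dead larvae skipped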
Method in brief: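 Tropical 5D wild-type embryos, dechorionated with pronase at 4 hpf, were placed singly in wells at 6 hpf and statically exposed until 120 hpf at 28C, sealed and dark, with 0.64% (vol/vol) final DMSO; pectoral fin malformation scored present/absent.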

[8] = Tanguay_ZF_120hpf_CFIN_legacy: (Legacy) Oregon State University Tanguay Lab 120 Hour Post-fertilization zebrafish Assay for Caudal Fin Malformation (AID 2283649)
Method in brief: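 Dechorionated 5D wild-type zebrafish, static exposure 6–120 hpf, 28C, sealed and dark, 0.64% v/v DMSO final. Binary fin-malformation call at 120 hpf, brightfield; gain of signal vs DMSO baseline.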

[9] = Tanguay_ZF_120hpf_PIG_legacy: (Legacy) Oregon State University Tanguay Lab 120 Hour Post-fertilization zebrafish Assay for Pigmentation Malformation (AID 2283650)
Method in brief: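 Tropical 5D wild-type zebrafish embryos, dechorionated with pronase at 4 hpf, were exposed singly from 6 hpf to 120 hpf statically at 28C in sealed, dark plates with 0.64% DMSO; pigmentation scored present/absent by brightfield microscopy, fitted against DMSO.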

[10] = Tanguay_ZF_120hpf_CIRC_legacy: (Legacy) Oregon State University Tanguay Lab 120 Hour Post-fertilization zebrafish Assay for Circulatory Malformation (AID 2283651)
Method in brief: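 Dechorionated wild-type 5D zebrafish embryos, one per well, statically exposed from 6 to 120 hpf at 28C with 0.64% DMSO; circulatory malformation scored present/absent by brightfield microscopy at 120 hpf, dead embryos excluded.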

[11] = Tanguay_ZF_120hpf_TRUN_legacy: (Legacy) Oregon State University Tanguay Lab 120 Hour Post-fertilization zebrafish Assay for Truncated Body (AID 2283655)
Method in brief: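 Whole-embryo zebrafish screen: dechorionated 5D embryos, static exposure 6–120 hpf, 28C, sealed foil-covered plates, 0.64% DMSO. Binary truncation call; gain of signal versus DMSO baseline.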

[12] = Tanguay_ZF_120hpf_NC_legacy: (Legacy) Oregon State University Tanguay Lab 120 Hour Post-fertilization zebrafish Assay for Notochord and Tail Malformation (AID 2283656)
Method in brief: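 Dechorionated Tropical 5D wild-type zebrafish embryos, one per well from 6 hpf, statically exposed to 120 hpf at 28C in 0.64% DMSO final. Notochord distortion scored present/absent by brightfield; dead embryos excluded.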

[13] = Tanguay_ZF_120hpf_TR_legacy: (Legacy) Oregon State University Tanguay Lab 120 Hour Post-fertilization zebrafish Assay for Touch Response (AID 2283667)
Method in brief: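 Tropical 5D wild-type zebrafish embryos were exposed statically in sealed, foil-covered plates at 28C until 120 hpf, with 0.64% (vol/vol) final DMSO. Touch response was scored as present or absent; embryos that died were not scored.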

[14] = STM_H9_OrnithineISnorm_perc: Stemina devTOX quickPredict H9 human embryonic stem cell (hESC)-based Assay for Ornithine (ORN) Metabolite Biomarker, Normalized (AID 2283712; active = hit-call score of the fitted dose curve at least 0.9, where 1 is the maximum; inactive = score below 0.9;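 note: ornithine released into spent medium during last day measured by mass spectrometry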)
Method in brief: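 Undifferentiated H9 hESCs exposed 72 h with daily media and compound renewal; final 24-h conditioned medium analysed by UPLC-HRMS. Ornithine peak area normalised to spiked C13 standard and to median 0.1% DMSO control; viability by CellTiter-Fluor.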

[15] = STM_H9_CystineISnorm_perc: Stemina devTOX quickPredict H9 human embryonic stem cell (hESC)-based Assay for Cystine (CYSS) Metabolite Biomarker, Normalized (AID 2283713; active = hit-call score of the fitted dose curve at least 0.9, where 1 is the maximum; inactive = score below 0.9)
Method in brief: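 Undifferentiated H9 hESCs exposed 72 h, compound and media replaced every 24 h; final 24-h media analysed by UPLC-HRMS. Cystine normalized to C13 spike-in standard and median 0.1% DMSO control.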

[16] = STM_H9_OrnCyssISnorm_ratio: Stemina devTOX quickPredict H9 human embryonic stem cell (hESC)-based Assay for Ornithine (ORN):Cystine (CYSS) Ratio (AID 2283714)
Method in brief: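 Undifferentiated H9 hESCs were exposed to compound for 72h with media and chemical replaced every 24h. Final 24-h conditioned media were deproteinized and analysed by UPLC-HRMS. ORN and CYSS peak areas were normalized to C13 internal standards and the ratio taken versus 0.1% DMSO.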

[17] = Tanguay_ZF_120hpf_ActivityScore_legacy: (Legacy) Oregon State University Tanguay Lab 120 Hour Post-fertilization zebrafish Assay Score for Activity (AID 2283742)
Method in brief: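 Tropical 5D wild-type zebrafish embryos, dechorionated with pronase at 4 hpf, were exposed singly from 6 hpf to 120 hpf statically at 28C in 0.64% DMSO. Malformations and mortality were scored as binary by brightfield, with the activity score combining 18 morphology components.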

[18] = ACEA_ER_AUC_viability: ACEA Biosciences xCELLigence Real-Time Cell Analysis on Estrogen Receptor Agonism for Viability (AID 2283782);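 note: continuous compound exposure with impedance area under curve over 80 h; hit means loss of impedance signal meaning reduced cell growth or viability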
Method in brief: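 T-47D human breast cells in phenol red-free RPMI1640 with 10% charcoal-stripped FBS were dosed with an 8-point 1:4 dilution series from 100 uM top final concentration, in duplicate. Impedance-based growth was followed for 80 h; AUC analysed versus DMSO.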

Measured: AC50

c1cc[n+]2c(c1)-c1cccc[n+]1CC2
active: [14] 8.35 µM | [15] 1.7 µM | [16] 2.36 µM | [18] 22.8 µM
inactive: all other assays above
